target: TNKS 174-649, O95271
Sequence (O95271 174-649): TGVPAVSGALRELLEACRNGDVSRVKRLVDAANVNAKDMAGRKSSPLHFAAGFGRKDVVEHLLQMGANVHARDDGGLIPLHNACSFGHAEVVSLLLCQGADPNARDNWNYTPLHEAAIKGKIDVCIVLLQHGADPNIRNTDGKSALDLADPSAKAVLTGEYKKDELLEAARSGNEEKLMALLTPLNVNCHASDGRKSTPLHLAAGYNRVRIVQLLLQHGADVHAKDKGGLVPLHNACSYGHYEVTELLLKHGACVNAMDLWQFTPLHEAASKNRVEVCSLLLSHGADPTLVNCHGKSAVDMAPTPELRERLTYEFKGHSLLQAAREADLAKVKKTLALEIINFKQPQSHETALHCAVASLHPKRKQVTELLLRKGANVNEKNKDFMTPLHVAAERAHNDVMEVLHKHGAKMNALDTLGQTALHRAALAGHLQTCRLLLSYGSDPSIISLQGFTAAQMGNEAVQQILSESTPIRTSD

Selected by phage display, active:
PGSLREDPLGEAQPQI [INPP5K, Q9BT40] confidence 4
QGLLHEAGSTDDRIVV [SPNS1, Q9H2V7] confidence 2
DGVARTPPVGMSGQVA [KIF26A, Q9ULI4] confidence 3
EERPEVLGQRSTDVVD [STK36, Q9NRP7] confidence 2
LSTGYLQIAERREPIG [DTNBP1, Q96EV8] confidence 4

target: PEX14 16-84, O75381
Sequence (O75381 16-84): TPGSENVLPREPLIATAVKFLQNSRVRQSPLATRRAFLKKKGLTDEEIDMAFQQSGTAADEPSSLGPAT

Selected by phage display, active:
LSGEHAYLQSSWNLLD [CACNA1H, O95180] confidence 2
QLQEAWLAEAQVPDDE [ETV5, P41161] confidence 3
GAAASLSEAWLRAGEG [SPIDR, Q14159] confidence 2
MAAVWQQVLAVDARYN [WDR13, Q9H1Z4] confidence 3
PPPSPEDLAELWGHGV [CHTF18, Q8WVB6] confidence 3
EVQTENHAPWSISDYF [AGGF1, Q8N302] confidence 2
EMEKNWQELLHETKQR [SYCE3, A1L190] confidence 2
STPLPEPHIDLELVWR [C9orf131, Q5VYM1] confidence 2
GHPELSEAELQQLYAS [ZFHX4, Q86UP3] confidence 2
LNSYEAEWDMVNTVSF [TBC1D15, Q8TC07] confidence 2
DAEERGEQALQDAWQK [KRT77, Q7Z794] confidence 2
DPNDQVAMGRQWLAIQ [AATF, Q9NY61] confidence 3
WEEEFGREMRRQLWLE [FAM186B, Q8IYM0] confidence 2
LTEREWADEWKHLDHA [CBFA2T2, O43439] confidence 4
ELEEEWLKEAGLSNLF [ARHGAP18, Q8N392] confidence 2
VLMESLKSIWSSSMMH [SMG7, Q92540] confidence 3
DMQLLWEKAVQQHQHG [SUGP1, Q8IWZ8] confidence 2
RMEKLEGYWGEAQSLA [PPP1R9B, Q96SB3] confidence 3
GGLEGWWLASLHGRQG [NEDD9, Q14511] confidence 4
SATVPDQEELGEVWQR [HECW2, Q9P2P5] confidence 3
RMDEAWEQSRAPGPVH [RIMBP2, O15034] confidence 2
SLPEGLDMERRWGQVS [NR3C2, P08235] confidence 2
DSHVSLETEWGQYWDE [ARHGAP27, Q6ZUM4] confidence 3
VKDLEEHWQRHLARTT [EVI5, O60447] confidence 3
ELHHIWQSQQRLQPVA [IRF5, Q13568] confidence 3
KLEHTWKALVHDGDTV [PIP5K1C, O60331] confidence 3
DLSEAWMQANYDPLSD [ELOA2, Q8IYF1] confidence 3
SEQNKLGELWEEMALS [GPATCH2L, Q9NWQ4] confidence 3

target: SUMO1 1-101, P63165
Sequence (P63165 whole entry): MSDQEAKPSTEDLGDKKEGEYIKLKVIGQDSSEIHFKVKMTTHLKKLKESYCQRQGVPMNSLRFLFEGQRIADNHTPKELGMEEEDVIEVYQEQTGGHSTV

Selected by phage display, active:
VEVIDLTIESSSDEED [PIAS3, Q9Y6X2] confidence 4
EEEDDVVFVSSKPGSP [TTF2, Q9UNY4] confidence 2
GIQYIDLSSDSEDVVS [SMARCAD1, Q9H4L7] confidence 4
DEIVDLTAESLEPVVV [RNF4, P78317] confidence 2
DDDEPIFVGEISSSKP [ZNF280D, Q6N043] confidence 2
SPAEVVDLTLDEDSRR [C18orf25, Q96B23] confidence 4
PGADVVDLTLDSSSSS [PIAS4, Q8N2W9] confidence 2
DDDDVVFIESIQPPSI [ZMYM5, Q9UJ78] confidence 3
AEVVDLTVDEDEPTVV [RNF111, Q6ZNA4] confidence 2
ALENRVAVLENQNKTL [CREB1, P16220] confidence 2

target: SIN3A 295-383, Q96ST3
Sequence (Q96ST3 295-383): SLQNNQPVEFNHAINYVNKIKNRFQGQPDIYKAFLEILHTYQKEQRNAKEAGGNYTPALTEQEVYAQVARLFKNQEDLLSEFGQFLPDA

Selected by phage display, active:
IEALLEAGQARDAQDV [RRBP1, Q9P2E9] confidence 2
AGGDLAGLLEALSDMG [NFKB2, Q00653] confidence 2
SGTAGAALLALLAALA [EGFR, P00533] confidence 2
LQALLAATSTAGSQDI [SNTA1, Q13424] confidence 2
LWEDLLHAAEAHSSAT [PHTF2, Q8N3S3] confidence 2
DFSSLLHALSFEQILQ [DENND2D, Q9H6A0] confidence 2
GDWLTMLREASDEIVA [WWC2, Q6AWC2] confidence 2
MAFSELLDLVGGLGRF [SLC22A12, Q96S37] confidence 2

target: TLN1 309-401, Q9Y490
Sequence (Q9Y490 309-401): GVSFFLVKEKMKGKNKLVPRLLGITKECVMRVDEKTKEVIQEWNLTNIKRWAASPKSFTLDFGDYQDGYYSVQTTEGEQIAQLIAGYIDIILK

Selected by phage display, active:
QWVTSPLHSPTLKDAH [ARHGAP31, Q2M1Z3] confidence 4
ALPSTWIENKLYGMSD [RET, P07949] confidence 4
AVVWIDSTLHQPMFLL [OR52W1, Q6IF63] confidence 2
SQSDDGPIMWVRPGEQ [RSBN1, Q5VWQ0] confidence 2
AHLWFDNQIFVADTSE [ATP12A, P54707] confidence 3
TTGGGWVISRIFDSGY [FMO1, Q01740] confidence 4
EDLKWLWYENRIYVLG [NEMP2, A6NFY4] confidence 2
DLIFTDSKLYIPLEYR [TPTE, P56180] confidence 4
GLYPIIWQYPNGTHAY [JMJD1C, Q15652] confidence 2
WTFSPLTETEMQITAV [PRUNE2, Q8WUY3] confidence 2
EEESMFFSNPLFLASP [PSD4, Q8NDX1] confidence 2
